Consider 40 compounds from PubChem BioAssay AID1347145 (National Center for Advancing Translational Sciences (NCATS), 2019).

Structures are written as SMILES. Results filed as inconclusive are left out. Entries that show only a call come without a potency. Values without a mark were called inactive. The source made the active and inactive calls. The call rests on the fitted dose curve; in most records, active means well fitted inhibition curve with a large enough effect; inconclusive means small, poorly fitted or top-dose-only effect; inactive means no such curve, though single readings can be large or run the other way.
Potency means the concentration at half of the fitted maximal effect.

N-terminal Xaa-Pro-Lys N-methyltransferase 1 (Homo sapiens), sequence (Q9BV86 whole entry, looked up): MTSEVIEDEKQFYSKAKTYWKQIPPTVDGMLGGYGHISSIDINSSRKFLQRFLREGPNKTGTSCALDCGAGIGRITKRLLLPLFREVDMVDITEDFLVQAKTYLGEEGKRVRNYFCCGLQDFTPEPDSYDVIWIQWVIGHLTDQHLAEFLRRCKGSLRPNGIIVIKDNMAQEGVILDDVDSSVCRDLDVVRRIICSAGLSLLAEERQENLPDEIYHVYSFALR

This test concerns the target N-terminal Xaa-Pro-Lys N-methyltransferase 1 (Homo sapiens) (UniProt Q9BV86). The test is described as follows: qHTS Assay for Inhibitors of N-terminal methyltransferase 1 (NTMT1): MTaseGlo Assay Confirmatory Screen, Round 1. The note with it: Recombinant NTMT1, MTase-Glo SAH luminescence; series mostly up to 57.1 µM. From the text: Assay Submitter (PI): Rong Huang Ph.D, Purdue University, West Lafayette, IN 47907 The N-terminal methytransferase 1 is the first methyltransferase that methylates protein alpha-N-amines and plays an important role in regulating cell mitosis, chromatin interactions and DNA repair. It is observed to be over-expressed in various cancer patient tissues like malignant melanoma and colorectal cancer tissues. Knockdown of NTMT1 in cancer cells causes cell mitotic defects and enhances sensitivity to DNA damaging chemotherapeutics. […] These critical cellular processes in which NTMT1 is implicated, coupled with emerging links to cellular dysfunction, strengthen the inference that NTMT1 is a compelling novel anticancer target. Progress have been made in understanding the molecular properties of NTMT1 and the biological consequences of protein alpha-N-terminal methylation, but there are no specific small molecule probes available for NTMT1 to fully characterize its MTase activity. To address this unmet need, a panel of assay is created and established to enable quantitative high-throughput screening (qHTS) for novel, potent, and selective small molecule NTMT1 inhibitors. Two orthogonal qHTS that use different reagents (ThioGlo vs. MTaseGlo) are developed for primary robotic screening against the NCATS chemical library of more than 400,000 small molecules. Identified inhibitors are reacquired, validated, and further characterized. MTaseGlo Assay is a luminescence screen that measure the activity of methyltransferases based on the reaction product S-adenosyl homocysteine (SAH). The substrate SAM is converted to SAH upon enzyme activation. MTase-Glo reagent and detection solution convert SAH to ATP and measure the light from the luciferase reaction. […] Early Translation Branch (ETB) National Center for Advancing Translational Sciences (NCATS) National Institute of Health (NIH)
Materials: NTMT1 enzyme, substrate SPKRIA, control peptide RCC1-6 is provided by the Huang laboratory. MTaseGlo Assay: In brief, 3 µL of enzyme mixture (final concentrations of 125 nM and 100 µM for NTMT1 and SAM, respectively) into all wells of a 1,536-well solid-bottom white plate (Greiner Bio One, Monroe, NC). 23 nL of DMSO or Ac-RCC1-10 (final concentration range 234 nM to 143 microM) was transferred via Wako Pin-tool (Wako Automation, Richmond, VA) and incubated (RT) for ~15 minutes. Next, 1 µL of substrate (final concentration 1 µM) or buffer was dispensed, and the reaction proceeded for 30 minutes (RT, protected from light) followed by a 1 microL addition of [5X] MTase-Glo Reagent(R). Samples were incubated (RT, protected from light) for 30 minutes to allow for SAH to be converted to ADP, followed by a 5 microL addition of [1X] MTase-Glo Detection Solution(R) to allow for ADP to be converted to ATP, which was then detected with a luciferase reaction. Samples were centrifuged for 15 seconds at 1,000 RPM's, followed by a RT incubation for 30 minutes. Plates were then read using Luminescence optics on a ViewLux detector. Data were normalized to no-enzyme (0% activity) and no-inhibitor (DMSO; 100%) controls, and the resulting percent inhibition data were fitted to a 4-parameter Hill equation using Graphpad Prism.
On the technique in general: qHTS replaces the single test concentration by a dilution series.
With `Nc1ncnc2c1ncn2[C@@H]1O[C@H](COP(=O)(O)OP(=O)(O)OP(=O)(O)O)[C@@H](O)[C@H]1O`, the Potency result is “inactive”. Same read-out and setting: as for `Nc1ncnc2c1[nH]c(=S)n2C1OC(CO)C(O)C1O` (stereo not given), the entry is “inactive”; as for `O=S(=O)(O)c1ccc(Nc2ncnc3c2ncn3[C@@H]2O[C@H](CO)[C@@H](O)[C@H]2O)cc1`, “inactive”. With `Nc1nc(Cl)nc2c1ncn2[C@@H]1O[C@H](CO)[C@H](O)[C@H]1O`, the Potency result was “inactive”. Consider `COc1cc2c(NC3CCN(C)CC3)nc(N3CCCCC3)nc2cc1OCCCN(C)C`, for which the Potency entry was “inactive”. Turning to `N#Cc1ccc(COC[C@H]2O[C@@H](n3c(NCc4ccc(Cl)c(Cl)c4)nc4c(N)ncnc43)[C@@H](O)[C@@H]2O)cc1`, the Potency result is “inactive”.

Consider `COc1cc2nc(N3CCN(C)CC3)nc(NCCN(C)C)c2cc1OC`, for which the Potency result was “inactive”.

As for `OC[C@H]1O[C@@H](n2cnc3c(NC4CCCCC4)ncnc32)[C@H](O)[C@@H]1O`, the Potency result was “inactive”. With `CNc1nc2c(N)ncnc2n1[C@@H]1O[C@@H]2COP(=O)(O)O[C@H]2[C@H]1O`, the Potency entry was “inactive”. Still for that read-out and setting: as for `Nc1ncnc2c1ncn2[C@@H]1O[C@H](C(=O)N2CCN(CC(=O)Nc3cccc4c3CNC4=O)CC2)[C@@H](O)[C@H]1O`, the entry is “inactive”; as for `CSc1ncnc2c1ncn2C1OC(CO)C(O)C1O` (stereo not given), 30.6 µM (active). As for `OC[C@H]1O[C@@H](n2cnc3c(Nc4ccccc4)ncnc32)[C@H](O)[C@@H]1O`, the Potency entry is “inactive”. The same measure, in the same setting: the value for `Nc1ncnc2c1ncn2[C@@H]1O[C@H](COP(=O)(O)O)[C@@H](O)[C@H]1O` was “inactive”; that for `CCCCC#Cc1nc(NC)c2ncn([C@@H]3O[C@@H](CO)[C@H](O)[C@H]3O)c2n1` was “inactive”; that for `COc1cc2nc(NCCN(C)C)nc(NC3CC3)c2cc1OC` was “inactive”. Consider `COc1cc2c(NC3CCN(CC4CCCCC4)CC3)nc(N3CCCCC3)nc2cc1OCCCN1CCCCC1`, for which the Potency result was “inactive”. Regarding `OCC1OC(n2cnc3c(=S)nc[nH]c32)C(O)C1O` (stereo not given), the Potency entry was “inactive”. Consider `CC[C@H](C)n1cc(C)c2c(C(=O)NCc3c(C)cc(C)[nH]c3=O)cc(-c3ccc(N4CCNCC4)nc3)cc21`, for which the Potency entry was “inactive”. Regarding `Nc1ncnc2c1ncn2[C@H]1O[C@@H](CSCC[C@@H](N)C(=O)O)[C@H](O)[C@@H]1O`, the Potency result is “inactive”.

As to `CCNC(=O)[C@H]1O[C@H](n2cnc3c(N)nc(NCCc4ccc(CCC(=O)O)cc4)nc32)[C@@H](O)[C@@H]1O`, the Potency result is “inactive”. As for `CNc1ncnc2c1ncn2[C@H]1C[C@H](O)[C@@H](CO)O1`, the Potency result was “inactive”.

`COc1cc2nc(N3CCN(C)CC3)nc(NCCCN(C)C)c2cc1OC`: the Potency result is “inactive”. With `CNC(=O)[C@H]1O[C@@H](n2cnc3c(N)ncnc32)[C@H](O)[C@@H]1O`, the Potency result is “inactive”. With `CNc1ncnc2c1ncn2[C@@H]1O[C@H](CO)[C@@H](O)[C@@H]1O`, the Potency result was “inactive”.

Take `CNc1ncnc2c1ncn2[C@@H]1O[C@H](CO)C(O)[C@H]1O` (stereo not given in full): the Potency result is “inactive”. For the compound `Nc1ncnc2c1nc(Cl)n2[C@@H]1O[C@H](CO)[C@@H](O)[C@@H]1O`, the Potency entry is “inactive”. For the compound `Nc1ncnc2c1ncn2[C@@H]1O[C@H](CO)[C@@H](O)[C@@H]1O`, the Potency result is “inactive”.

`Nc1ncnc2c1ncn2[C@@H]1O[C@H](COP(=O)(O)OP(=O)(O)OC[C@H]2OC(O)[C@H](O)[C@@H]2O)[C@@H](O)[C@H]1O` (stereo not given in full): the Potency result is “inactive”. On the same count and under the same terms, the value for `Nc1nc2c(ncn2[C@@H]2O[C@H](CO)[C@@H](O)[C@H]2O)c(=O)[nH]1` was “inactive”; that for `COc1cc2c(NC3CCN(C)CC3)nc(N3CCCN(C)CC3)nc2cc1OCCCCN` was 15.3 µM (active). Take `COc1cc2nc(N3CCOCC3)nc(NC3CC3)c2cc1OC`: the Potency entry is “inactive”. The same measure, in the same setting: the value for `COc1cc2c(NC3CCN(C)CC3)nc(N3CCCN(C)CC3)nc2cc1O` was “inactive”; that for `COc1cc2c(NC3CCN(C(C)C)CC3)nc(N3CCC(N4CCCC4)CC3)nc2cc1OCCCN1CCCCC1` was “inactive”. Take `CCNc1nc(N2CCCN(C)CC2)nc2cc(OC)c(OC)cc12`: the Potency entry is “inactive”. Take `CSc1nc(N)c2ncn([C@@H]3O[C@H](COP(=O)(O)OP(=O)(O)O)C(O)[C@H]3O)c2n1` (stereo not given in full): the Potency result is “inactive”. For the compound `COc1cc2nc(N3CCCN(C)CC3)nc(N3CCN(C)CC3)c2cc1OC`, the Potency result was “inactive”. With `COc1cc2c(NC3CCN(C(C)C)CC3)nc(N3CCCN(C(C)C)CC3)nc2cc1OCCCN1CCCCC1`, the Potency result is “inactive”.

For `C[C@H](Cc1ccccc1)Nc1ncnc2c1ncn2[C@@H]1O[C@H](CO)C(O)[C@H]1O` (stereo not given in full), the Potency result is “inactive”. As for `Nc1nc2c([nH]c(=O)n2[C@@H]2O[C@H](CO)[C@@H](O)[C@H]2O)c(=O)[nH]1`, the activity change, negative = inhibition is -0.0532% [at 6.33 µM]. On to `COc1cc2c(NC3CCN(C(C)C)CC3)nc(N3CCC(F)(F)CC3)nc2cc1OCCCN1CCCCC1`, for which the Potency result is “inactive”.
